Measured values: PubChem BioAssay (NCI)
About 83,000 compounds went through this panel and 20% of them were active in at least one assay; those are over-represented in the sample as a whole.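 Treatment: one concentration, 48 hours, 96-well format. Scoring: percent growth, with anything below 10 considered active.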 Unmarked numbers belong to inactive results. The source made the active and inactive calls.

Test system: EKVX NSCLC
Test: NCI-60 one-dose screen, 48 h (100 = growth as untreated, 0 = no growth, -100 = all killed)
Settings: 10 µM unless noted

| Structure (SMILES) | growth |
| --- | --- |
| COc1ccc2c(c1)c(-c1noc(-c3cn(C)c4ncc(F)cc34)n1)cn2C | 65% |
| O=C(N/N=C\c1cc(Cl)ccc1O)N/N=C/c1cc(Cl)ccc1O | 69.4% |
| O=C(O)c1ccccc1C(F)(F)F | 93.2% |
| CS(=O)(=O)c1cccnn1 | 76.9% |
| O=C(Nc1ccc(Oc2ccc(F)cc2)c(Cl)c1)c1cccnn1 | 75% |
| CCC(Br)(CC)C(=O)c1ccc(OCC(=O)O)c(Cl)c1Cl | 95.3% |
| NC(=O)c1cccc(-c2ccc(S(=O)(=O)Nc3ccc4c(c3)N(C(=O)C3CC3)CCC4)cc2)c1 | 67.1% |
| C#CCC(C(=O)OCC)C(=O)OCC | 95.1% |
| O=[N+]([O-])c1cc(CCl)ccc1OCCBr | 104% |
| O=C(O)c1cn(C2CC2)c2cc(N3CCN(Cc4cc(Cl)ccc4O)CC3)c(F)cc2c1=O | 65.1% |
| Cc1ccc(C2=C/C(=C/c3ccc(Br)cc3)C(=O)N2CCc2ccc(S(N)(=O)=O)cc2)cc1 | 92.8% |
| COc1ccc(C(=O)/C=C/c2ccccn2)c(O)c1 | 94.2% |
| Cc1cc(C)c(S(=O)(=O)/N=c2/n(-c3ccccc3)nc3n2CCN3C2=NCCN2)c(C)c1 | 83% |
| Cc1ccc(S(=O)(=O)n2cc(C(=O)C(=O)N3CCCCC3)c3ccccc32)cc1 | 74.8% |
| COc1cc(C)cc2oc3oc(=N)c(C(=O)c4ccccc4)cc3c(=O)c12 | 106% |
| COc1ccc(OC)c([N+](=O)[O-])c1C(=O)CNC(C)=O | 97.5% |
| Cc1ccc(S(=O)(=O)N/N=C2\CC3CCC2(C)C3(C)C)cc1 (configuration not stated) | 105% |
| O=C(N=c1n(-c2ccccc2)nc2n1CCN2C1=NCCN1C(=O)c1ccc(Cl)cc1)c1ccc(Cl)cc1 | 77.1% |
| O=C(NCc1ccc(Cn2c(=O)sn(-c3ccccc3)c2=O)cc1)OCc1ccc2c(Br)cc(Br)c(O)c2n1 | -92.3% (active) |

| Structure (SMILES) | growth |
| --- | --- |
| Cc1nc(Cl)c2c(n1)N(C)c1ccc(Cl)cc1C(C)C2 (configuration not stated) | 75% |
| C=C(C)[C@@H]1CC[C@]2(COCCC#N)CC[C@]3(C)[C@H](CC[C@@H]4[C@@](C)(CCCNCCC#N)[C@H](C(=C)C)CC[C@]43C)[C@@H]12 | 92.9% [100 µM] |
| O=C(Nc1cccc(F)c1)c1cc(=O)[nH]c2cc(Br)ccc12 | 63% |
| O=C(NCCCNC(=O)OCc1ccc2c(Br)cc(Br)c(O)c2n1)OCc1ccc2c(Br)cc(Br)c(O)c2n1 | -5.94% (active) |
| COc1ccc(OC)c(NC=O)c1 | 101% |
| CCN(CCNc1ccc(C)c2sc3cc(Cl)ccc3c(=O)c12)CC(C)O (configuration not stated) | 88.9% |
| CN(C)c1ccc(-c2ccc(-c3ccc(C(=N)N)cc3)s2)cc1 | 85.9% |
| CC(=O)OC[C@]12CC[C@@H]([C@@H](C)C(N)=O)[C@@H]1[C@H]1CC[C@@H]3[C@@]4(C)CC[C@H](OC(C)=O)C(C)(C)[C@@H]4CC[C@@]3(C)[C@]1(C)CC2 | -25.2% [100 µM] (active) |
| O=C(Nc1ccccc1)Nc1ccc(C(=O)/C=C/c2ccc(N3CCCC3)cc2)cc1 | 74.2% |
| C#C[C@]1(O)CC[C@H]2[C@@H]3CC=C4c5nc(Nc6ccccn6)sc5CC[C@]4(C)[C@H]3CC[C@@]21C | 2.77% (active) |
| Cn1cc(-c2nnc(-c3cn(C)c4ncccc34)o2)c2ccccc21 | 49.9% |
| O=C1C(Cl)=C(Nc2ccc3cn[nH]c3c2)C(=O)c2ccccc21 | -64.7% (active) |
| COc1cc(/C=C/C(=O)/C=C/c2ccc(-n3ccnc3C)cc2)ccc1O | 102% |
| Nc1cc(Cl)cc2cccnc12 | 102% |
| CN(C)CCOc1ccc(/C(=C(/CCCl)c2ccccc2)c2ccccc2)cc1 | 30% |
| Nc1cc(N)c(N=Nc2ccc(S(=O)(=O)O)cc2)cc1N=Nc1ccc(-c2ccc(N=Nc3ccc(O)c(C(=O)O)c3)cc2)cc1 | 97.1% |
| Cn1cc(-c2noc(-c3cn(C)c4ncc(F)cc34)n2)c2ccccc21 | 34.3% |
| Nc1ccc(NC(=O)c2ccccc2)c2c1C(=O)c1ccccc1C2=O | 76.3% |
